The text below walks through data of ChEMBL document CHEMBL5724796, “Tm Shift (DSF) assay results for EUbOPEN Chemogenomics Library” (2024).

Details in all cases: Compound concentration 20.0 uM
Test [1] has as its target Tyrosine-protein kinase ABL1 (Homo sapiens) (UniProt P00519).
Test [2] addresses Bromodomain-containing protein 4 (Homo sapiens) (UniProt O60885).
Test [3] addresses Cyclin-dependent kinase 2 (Homo sapiens) (UniProt P24941).
Test [4] deals with Casein kinase I isoform delta (Homo sapiens) (UniProt P48730).
Test [5] addresses Glycogen synthase kinase-3 beta (Homo sapiens) (UniProt P49841).
Test [6] has as its target Mitogen-activated protein kinase 1 (Homo sapiens) (UniProt P28482).
Test [7] deals with T1, Aurora kinase A (Homo sapiens) (UniProt O14965).
T1 sequence (whole entry): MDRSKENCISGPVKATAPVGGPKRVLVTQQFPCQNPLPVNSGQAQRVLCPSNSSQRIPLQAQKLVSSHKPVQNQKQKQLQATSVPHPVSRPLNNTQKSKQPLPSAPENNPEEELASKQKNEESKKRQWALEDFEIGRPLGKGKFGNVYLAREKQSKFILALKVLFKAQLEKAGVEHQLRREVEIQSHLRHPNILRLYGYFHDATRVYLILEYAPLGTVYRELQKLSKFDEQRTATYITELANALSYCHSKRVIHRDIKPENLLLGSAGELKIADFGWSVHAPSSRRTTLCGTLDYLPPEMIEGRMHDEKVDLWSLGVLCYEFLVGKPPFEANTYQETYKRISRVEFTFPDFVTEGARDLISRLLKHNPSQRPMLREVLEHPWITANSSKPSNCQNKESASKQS

Test [8] has as its target T2, Transcription intermediary factor 1-alpha (Homo sapiens) (UniProt O15164).
T2 sequence (whole entry): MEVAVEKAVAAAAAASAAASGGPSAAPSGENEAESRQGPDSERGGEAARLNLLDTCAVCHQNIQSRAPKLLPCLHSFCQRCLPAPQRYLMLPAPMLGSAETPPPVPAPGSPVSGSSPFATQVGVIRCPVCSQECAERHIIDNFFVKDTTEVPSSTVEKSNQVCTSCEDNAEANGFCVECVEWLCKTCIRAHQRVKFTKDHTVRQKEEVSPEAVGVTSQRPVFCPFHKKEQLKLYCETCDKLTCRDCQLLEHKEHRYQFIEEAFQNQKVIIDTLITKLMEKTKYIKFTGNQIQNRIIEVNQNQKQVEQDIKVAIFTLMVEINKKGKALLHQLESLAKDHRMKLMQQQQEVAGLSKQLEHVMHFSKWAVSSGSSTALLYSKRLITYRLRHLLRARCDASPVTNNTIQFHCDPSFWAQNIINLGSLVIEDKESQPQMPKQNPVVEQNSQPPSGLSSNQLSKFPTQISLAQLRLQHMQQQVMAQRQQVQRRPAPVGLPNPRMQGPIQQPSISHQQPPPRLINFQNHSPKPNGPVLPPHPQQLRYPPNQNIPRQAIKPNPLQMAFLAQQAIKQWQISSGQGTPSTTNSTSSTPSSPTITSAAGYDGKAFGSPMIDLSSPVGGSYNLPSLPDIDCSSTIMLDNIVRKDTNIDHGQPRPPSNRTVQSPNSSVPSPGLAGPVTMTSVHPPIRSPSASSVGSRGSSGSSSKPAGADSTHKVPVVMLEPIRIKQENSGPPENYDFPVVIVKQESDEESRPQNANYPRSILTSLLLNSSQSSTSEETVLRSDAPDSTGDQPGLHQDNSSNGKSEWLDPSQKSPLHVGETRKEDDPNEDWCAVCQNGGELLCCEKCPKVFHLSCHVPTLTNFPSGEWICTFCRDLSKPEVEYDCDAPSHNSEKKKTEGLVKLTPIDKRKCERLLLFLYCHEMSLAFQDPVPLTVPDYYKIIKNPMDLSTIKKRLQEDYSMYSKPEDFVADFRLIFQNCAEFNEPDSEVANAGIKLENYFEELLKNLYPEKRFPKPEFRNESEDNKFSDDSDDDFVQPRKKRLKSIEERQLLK

As usually defined, the ΔTm is the shift of the melting midpoint relative to a reference.

Chain of Casein kinase I isoform delta (Homo sapiens) (P48730 whole entry, looked up, canonical isoform): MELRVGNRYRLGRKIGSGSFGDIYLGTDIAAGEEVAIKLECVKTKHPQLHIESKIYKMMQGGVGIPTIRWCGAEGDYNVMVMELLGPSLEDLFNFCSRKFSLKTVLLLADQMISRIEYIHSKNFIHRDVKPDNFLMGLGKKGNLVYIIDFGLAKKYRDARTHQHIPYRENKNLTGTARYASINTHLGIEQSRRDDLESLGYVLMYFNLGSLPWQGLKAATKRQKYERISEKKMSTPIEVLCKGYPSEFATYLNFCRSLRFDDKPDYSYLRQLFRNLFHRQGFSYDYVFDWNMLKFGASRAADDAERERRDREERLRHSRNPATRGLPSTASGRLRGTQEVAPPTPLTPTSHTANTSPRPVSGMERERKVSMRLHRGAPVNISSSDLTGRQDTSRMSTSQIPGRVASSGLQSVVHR
Chain of Glycogen synthase kinase-3 beta (Homo sapiens) (P49841 whole entry, looked up): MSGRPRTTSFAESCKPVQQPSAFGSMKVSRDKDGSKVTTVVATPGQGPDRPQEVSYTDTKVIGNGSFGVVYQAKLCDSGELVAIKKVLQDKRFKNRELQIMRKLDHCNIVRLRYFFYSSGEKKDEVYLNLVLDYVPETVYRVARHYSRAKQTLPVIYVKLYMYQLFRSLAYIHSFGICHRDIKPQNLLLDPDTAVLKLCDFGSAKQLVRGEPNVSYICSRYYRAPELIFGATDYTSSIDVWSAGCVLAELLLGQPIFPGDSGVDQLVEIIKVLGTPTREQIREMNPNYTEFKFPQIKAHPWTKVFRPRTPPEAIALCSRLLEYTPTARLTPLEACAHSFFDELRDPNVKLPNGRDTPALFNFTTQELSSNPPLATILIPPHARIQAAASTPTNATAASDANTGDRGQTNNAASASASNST
Chain of Mitogen-activated protein kinase 1 (Homo sapiens) (P28482 whole entry): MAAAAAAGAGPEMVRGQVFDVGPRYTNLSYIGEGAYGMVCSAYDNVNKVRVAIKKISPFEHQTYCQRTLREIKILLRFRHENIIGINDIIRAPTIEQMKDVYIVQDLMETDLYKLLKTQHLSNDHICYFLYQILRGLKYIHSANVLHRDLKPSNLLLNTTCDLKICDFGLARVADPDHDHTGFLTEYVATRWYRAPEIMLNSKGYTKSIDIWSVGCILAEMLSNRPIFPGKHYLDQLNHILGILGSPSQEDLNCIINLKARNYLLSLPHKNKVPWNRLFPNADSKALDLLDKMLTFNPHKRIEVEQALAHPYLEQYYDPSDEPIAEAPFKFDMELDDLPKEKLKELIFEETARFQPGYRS
Chain of Tyrosine-protein kinase ABL1 (Homo sapiens) (P00519 whole entry): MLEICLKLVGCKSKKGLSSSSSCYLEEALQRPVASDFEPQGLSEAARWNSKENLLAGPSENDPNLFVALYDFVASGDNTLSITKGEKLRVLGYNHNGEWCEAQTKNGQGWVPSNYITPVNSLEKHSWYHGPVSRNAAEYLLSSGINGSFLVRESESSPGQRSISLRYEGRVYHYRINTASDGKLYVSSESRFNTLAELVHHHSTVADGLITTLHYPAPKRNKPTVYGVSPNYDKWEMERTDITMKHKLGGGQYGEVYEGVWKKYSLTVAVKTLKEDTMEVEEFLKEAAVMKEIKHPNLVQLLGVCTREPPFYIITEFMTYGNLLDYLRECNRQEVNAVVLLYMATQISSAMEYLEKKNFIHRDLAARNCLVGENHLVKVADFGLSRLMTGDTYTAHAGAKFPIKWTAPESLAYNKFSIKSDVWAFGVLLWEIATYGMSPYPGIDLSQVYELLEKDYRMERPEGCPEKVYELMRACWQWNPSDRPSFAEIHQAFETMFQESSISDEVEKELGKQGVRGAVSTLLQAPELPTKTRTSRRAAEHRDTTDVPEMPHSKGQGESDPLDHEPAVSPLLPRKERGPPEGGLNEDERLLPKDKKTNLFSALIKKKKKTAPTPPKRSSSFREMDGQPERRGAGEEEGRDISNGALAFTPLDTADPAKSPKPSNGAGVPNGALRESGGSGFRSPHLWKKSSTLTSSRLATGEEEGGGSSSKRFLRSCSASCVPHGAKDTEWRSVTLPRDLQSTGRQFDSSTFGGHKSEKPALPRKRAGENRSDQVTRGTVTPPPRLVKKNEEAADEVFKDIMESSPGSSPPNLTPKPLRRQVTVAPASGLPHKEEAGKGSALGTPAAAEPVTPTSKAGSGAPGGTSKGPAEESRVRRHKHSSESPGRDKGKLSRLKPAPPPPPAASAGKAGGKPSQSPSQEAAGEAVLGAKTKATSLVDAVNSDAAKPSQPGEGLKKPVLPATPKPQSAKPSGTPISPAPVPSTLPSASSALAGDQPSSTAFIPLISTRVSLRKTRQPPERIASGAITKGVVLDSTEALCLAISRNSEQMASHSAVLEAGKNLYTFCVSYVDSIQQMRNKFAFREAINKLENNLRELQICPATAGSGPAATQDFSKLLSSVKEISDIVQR

Take `O=C(NCC1CCOCC1)c1n[nH]cc1NC(=O)c1c(F)cccc1F`: the ΔTm in test [1] was 0.15 °C; in test [2] it was -2 °C; in test [3], 3.53 °C; in test [4], 1.77 °C; in test [5] it was 14.4 °C; in test [6], 0.1 °C. Further, the ΔTm was 1.73 °C in test [7] and -0.72 °C in test [8].

Turning to `CC(C)NC(=O)c1ccc(OC(F)F)c(OCC2CC2)c1`, the ΔTm in test [1] was 0.64 °C; in test [2] it was -3.14 °C; in test [3], 0.29 °C; in test [4] it was -0.07 °C; in test [5], -0.46 °C; in test [6] it was 0.24 °C. For the same molecule, the ΔTm is -2.33 °C in test [7] and 1.71 °C in test [8].

For `N=C(N)N/N=C/c1cccc(Cl)c1Cl`, the shift in melting temperature (ΔTm) in test [1] is 0.36 °C; in test [2] it was -1.26 °C; in test [3], -0.05 °C; in test [4], 0.55 °C; in test [5], -0.98 °C; in test [6], 0.2 °C. The ΔTm in test [7] was -0.81 °C; in test [8] it was -0.47 °C.

As to `O=C(NO)c1cccc(C(=O)NCCc2ccccc2)c1`, the ΔTm in test [1] was 0.54 °C; in test [2], -1.69 °C; in test [3] it was 1.3 °C; in test [4] it was 0.19 °C; in test [5] it was -1.53 °C; in test [6], 0.15 °C. Besides, the ΔTm in test [7] is -0.23 °C; in test [8] it was -1.33 °C.

For `O=C1Nc2ccccc2C2(CCN(CC(Cc3ccccc3)Nc3nc4ccc(F)cc4s3)CC2)N1` (stereo not drawn), the thermal shift (ΔTm) in test [1] was 0.77 °C; in test [2] it was -4.21 °C; in test [3], -0.52 °C; in test [4] it was -0.49 °C; in test [5], -1.4 °C; in test [6], -0.14 °C. The ΔTm in test [7] is -2.22 °C; in test [8], 0.18 °C.

As for `CCn1nc(C2CC2)cc1Nc1nc(C(=O)NC)nc2[nH]c3cc(-c4c(C)noc4C)c(OC)cc3c12`, the ΔTm in test [1] is 0.56 °C; in test [2], 8.71 °C; in test [3], -0.11 °C; in test [4], -0.18 °C; in test [5], -1.43 °C; in test [6], 0.23 °C. Further, the results for the ΔTm in test [7] and in test [8] were -2.42 °C and 0 °C, respectively.

On to `CC(C)(O)c1ccc(N2Cc3c(ccnc3-c3ccc(F)cc3OCC(F)(F)F)C2=O)cc1`, for which the shift in melting temperature (ΔTm) in test [1] was 1.61 °C; in test [2], -2.56 °C; in test [3] it was -1.07 °C; in test [4], 0.07 °C; in test [5], 0.38 °C; in test [6], -10.3 °C. For the same molecule, the values for the ΔTm in test [7] and in test [8] were 1.43 °C and -1.06 °C, respectively.

With `CNC(=O)c1cc(Nc2ccnc(Nc3ccc(CCNC(=O)OC(C)(C)C)cc3)n2)n[nH]1`, the ΔTm in test [1] was 0.52 °C; in test [2] it was -6.4 °C; in test [3], -0.49 °C; in test [4], 0.55 °C; in test [5] it was -1.3 °C; in test [6] it was -12.3 °C. For the same molecule, the thermal shift (ΔTm) in test [7] was -0.62 °C; in test [8], 0.91 °C.

As to `OC1CN=C2c3ccn([C@@H]4O[C@H]([C@H](O)c5ccc(Cl)cc5)[C@@H](O)[C@H]4O)c3N=CN21` (stereo partly drawn), the ΔTm in test [1] is 0.73 °C; in test [2], -1.38 °C; in test [3], 0.66 °C; in test [4], 0.22 °C; in test [5], -0.73 °C; in test [6], 0.16 °C. For the same molecule, the ΔTm is -0.39 °C in test [7] and -1.14 °C in test [8].

`CC1(C)Cn2nc(-c3ccc(F)cn3)c(-c3ccnc4[nH]ncc34)c2CO1`: the ΔTm was 2.43 °C in test [1]; -1.54 °C in test [2]; 0.09 °C in test [3]; 9.16 °C in test [4]; -1.21 °C in test [5]; -0.48 °C in test [6]. Further, the ΔTm is -0.55 °C in test [7] and -1.54 °C in test [8].

On to `CCNC(=O)c1noc(-c2cc(C(C)C)c(O)cc2O)c1-c1ccc(CN2CCOCC2)cc1`, for which the ΔTm in test [1] was 0.97 °C; in test [2], -0.86 °C; in test [3], 0.79 °C; in test [4] it was 0.41 °C; in test [5], 0.48 °C; in test [6] it was -0.06 °C. Moreover, the shift in melting temperature (ΔTm) in test [7] amounted to 0.68 °C; in test [8] it was 0.38 °C.
